Assay results published in PubChem BioAssay (NCATS).
Records with an inconclusive call do not appear. The source made the active and inactive calls. Calls come from the whole dose curve; as a rule, active = well fitted inhibition curve with a large enough effect; inconclusive = small, poorly fitted or top-dose-only effect; inactive = flat fitted curve, though single readings scatter. Bridge positions count the residues as written; N and C are the ends. Square brackets hold non-standard residues; d marks the D form. Peptide text beside a SMILES is read from it. * marks the point of attachment. Ileψ(thiazoline)Cys = CC[C@H](C)[C@H](N)C1=N[C@H](C(=O)*)CS1; d(aIle) = CC[C@H](C)[C@@H](N)C(=O)O; dOrn = NCCC[C@@H](N)C(=O)O

Columns and labels:
Assay in all cases: qHTS profiling for inhibitors of Plasmodium falciparum proliferation (AID 504749); note: nearly all actives have a fitted effect of over 60% in size
Conditions in all cases: P. falciparum in erythrocytes, SYBR Green DNA, 72 h; series mostly up to 12.8 µM
CP262 = test system: CP262
Procedure, shortened: (§1)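 Readout was DNA-dye fluorescence from lysed cultures, ex 485/em 535 nm. Parasitized red cells had grown 72 h with compound; data scaled between 0.29 uM artemisinin and DMSO wells and corrected using vehicle-only plates.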

CP265 = test system: CP265
Procedure, shortened: as §1

CP266 = test system: CP266
Procedure, shortened: as §1

CP268 = test system: CP268
Procedure, shortened: as §1

CP269 = test system: CP269
Procedure, shortened: as §1

CP286 = test system: CP286
Procedure, shortened: as §1

CP291 = test system: CP291
Procedure, shortened: as §1

CP297 = test system: CP297
Procedure, shortened: as §1

CP305 = test system: CP305
Procedure, shortened: as §1

CP315 = test system: CP315
Procedure, shortened: as §1

CP325 = test system: CP325
Procedure, shortened: as §1

CP329 = test system: CP329
Procedure, shortened: as §1

CP335 = test system: CP335
Procedure, shortened: as §1

DFO2036 = test system: DFO2036
Procedure, shortened: as §1

DIV14 = test system: DIV14
Procedure, shortened: as §1

DIV17 = test system: DIV17
Procedure, shortened: as §1

DIV30 = test system: DIV30
Procedure, shortened: as §1

Dd2 = test system: Dd2
Procedure, shortened: as §1

ECU = test system: ECU
Procedure, shortened: as §1

FAB9 = test system: FAB9
Procedure, shortened: as §1

GB4 = test system: GB4
Procedure, shortened: as §1

HB3 = test system: HB3
Procedure, shortened: as §1

ICS = test system: ICS
Procedure, shortened: as §1

JCK = test system: JCK
Procedure, shortened: as §1

N140 = test system: N140
Procedure, shortened: as §1

P93_24 = test system: P93_24
Procedure, shortened: as §1

P94_40 = test system: P94_40
Procedure, shortened: as §1

PAD = test system: PAD
Procedure, shortened: as §1

PC15 = test system: PC15
Procedure, shortened: as §1

PC26 = test system: PC26
Procedure, shortened: as §1

PC49 = test system: PC49
Procedure, shortened: as §1

TAB109 = test system: TAB109
Procedure, shortened: as §1

TAB113 = test system: TAB113
Procedure, shortened: as §1

TAB165 = test system: TAB165
Procedure, shortened: as §1

W2 = test system: W2
Procedure, shortened: as §1

Measured: Potency

CC[C@H](C)[C@H](N)C1=N[C@H](C(=O)N[C@@H](CC(C)C)C(=O)N[C@@H](CCC(=O)O)C(=O)N[C@@H](C(=O)N[C@H]2CCCCNC(=O)[C@@H](CC(N)=O)NC(=O)[C@@H](CC(=O)O)NC(=O)[C@@H](Cc3cnc[nH]3)NC(=O)[C@@H](Cc3ccccc3)NC(=O)[C@@H]([C@@H](C)CC)NC(=O)[C@@H](CCCN)NC2=O)[C@@H](C)CC)CS1 ({Ileψ(thiazoline)Cys}-LE[d(aIle)]K[dOrn][d(aIle)][dF][dH][dD][dN]; lactam 4-C)
inactive: CP262 | CP265 | CP266 | CP268 | CP269 | CP286 | CP291 | CP297 | CP305 | CP315 | CP325 | CP329 | CP335 | DFO2036 | DIV14 | DIV17 | DIV30 | Dd2 | ECU | FAB9 | GB4 | HB3 | ICS | JCK | N140 | P93_24 | P94_40 | PAD | PC15 | PC26 | PC49 | TAB109 | TAB113 | TAB165 | W2
